Screens: PubChem BioAssay, National Center for Advancing Translational Sciences (NCATS)
Hits are enriched below; roughly 2.4% of the tested compounds scored in any of these assays.
POLI inh = blocks human DNA polymerase iota activity; 390,000 compounds, 1% hits; Q9UNA4; Pol iota fluorescent replication assay, 10 min; Potency, µM (titrated, usually from 115 µM), actives largely listed as inhibitors
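Fluorescent replication assay read twice, at 0 min and 10 min after adding 50 nM (final) substrate. Enzyme (10 nM) and compounds were first incubated 15 min at room temperature; enzyme-free buffer wells were negative controls.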
Pol kappa inh-1 = DNA polymerase kappa (human) inhibition; purified Pol kappa, fluorescent DNA synthesis assay, 10 min; 400,000 compounds, 0.53% hits; Potency, µM (series often up to 107 µM), usual class: inhibitors; AID 588579
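Kinetic fluorescence readout at 0 and 10 min followed reaction start with substrate at 50 nM final. Beforehand, enzyme (10 nM Pol kappa) stood 15 min with compound at room temperature; buffer-only wells were negative controls.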
GLS inhibitor = blocks human kidney-isoform glutaminase activity; O94925; GLS enzymatic activity, qHTS titration; Potency, µM (series often up to 45.5 µM), hits mostly inhibitors; 410,000 compounds, 0.21% hits
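Read-out is an Amplex red fluorescence increase coupled through glutamate oxidase and HRP, measured before and after 30 min room-temperature incubation. hKGA is in 45 mM KH2PO4 (pH 8.2) with 0.02% Tween-20; glutamine added as 1mM solution.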
Pol beta inh = inhibitors of human DNA polymerase beta; Pol beta primer extension/strand displacement, fluorescence kinetic; Potency, µM (doses to about 114 µM), most hits filed as inhibitors; 340,000 compounds, 1.3% hits; AID 485314
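Values derive from four-parameter Hill fits of normalized kinetic data: reads at 0 and 10 min following addition of 50 nM substrate to 10 nM Pol beta preincubated 15 min with compound.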
APE1 inh-1 = blocks human APE1 abasic DNA cleavage; recombinant APE1, TAMRA/BHQ-2 abasic DNA cleavage fluorescence; Potency, µM (doses to about 65.8 µM), most hits filed as inhibitors; 350,000 compounds, 0.35% hits; P27695; note: nearly all actives have a fitted effect of over 55% in size
Target sequence (P27695 whole entry, looked up): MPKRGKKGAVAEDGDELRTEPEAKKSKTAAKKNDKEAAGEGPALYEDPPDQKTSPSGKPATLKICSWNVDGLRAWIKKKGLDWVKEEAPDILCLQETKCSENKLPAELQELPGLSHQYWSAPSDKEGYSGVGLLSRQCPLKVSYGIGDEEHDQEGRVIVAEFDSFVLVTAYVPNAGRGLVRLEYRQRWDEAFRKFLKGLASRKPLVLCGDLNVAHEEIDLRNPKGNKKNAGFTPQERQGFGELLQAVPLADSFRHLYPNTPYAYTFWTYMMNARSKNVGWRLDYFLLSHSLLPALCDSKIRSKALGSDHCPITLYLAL
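Quantitative HTS: incision of a TAMRA/BHQ-2 double-stranded substrate bearing a tetrahydrofuran abasic site by 0.75 nM APE1 raises fluorescence. Substrate 50 nM final, added after 15 min compound preincubation at room temperature; progress as third-minus-first kinetic read difference.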
Pol eta inh-1 = blocks human DNA polymerase eta activity | Potency, µM (titrated, usually from 114 µM), most hits filed as inhibitors | Q9Y253 | 390,000 compounds, 1.2% hits | recombinant Pol eta, fluorescent DNA replication assay
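Fluorescent replication assay: 50 nM final substrate added after a 15 min room-temperature compound preincubation with 10 nM enzyme. Signal taken at 0 min and again at 10 min.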
APE1 dye cs = counter-screen for APE1 inhibitors: DNA dye displacement; 480 compounds, 7% hits; shares compounds with APE1 inh-1; Potency, µM (titrated, usually from 28.5 µM), usual class: inhibitors; DNA fluorescent dye displacement counterscreen, fluorescence;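 note: loss of thiazole orange fluorescence as the dye is displaced from duplex DNA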
Endo IV inh = blocks E. coli endonuclease IV DNA cleavage. AID 2565. shares compounds with APE1 inh-1. Potency, µM (highest dose often 27.1 µM), usual class: inhibitors. E. coli Endo IV, fluorogenic AP-site DNA cleavage. 560 compounds, 4% hits
APE1 inh-2 = confirmation of inhibitors of human APE1 endonuclease; shares compounds with APE1 inh-1; purified APE1, fluorogenic abasic-site DNA cleavage; Potency, µM (highest dose often 57.1 µM), usual class: inhibitors; 750 compounds, 44% hits; note: nearly all actives have a fitted effect of over 30% in size
APE1 FP inh = compounds that displace a DNA probe from human APE1; shares compounds with APE1 inh-1; APE1 binding to TAMRA-labelled double-stranded DNA, fluorescence polarization displacement; Potency, µM (titrated, usually from 28.5 µM), actives largely listed as inhibitors; 480 compounds, 7% hits; AID 2573
TbPGK inh = TbPGK inhibition, hit validation; 500 compounds, 79% hits; shares compounds with Pol kappa inh-1; TbPGK coupled GAPDH assay, Kinase-Glo luminescence; Potency, µM (titrated, usually from 57.5 µM), usual class: inhibitors; AID 686980; note: nearly all actives have a fitted effect of over 65% in size
Pol iota confirm = Human Pol iota inhibitor confirmatory assay | Potency, µM, hits mostly inhibitors | shares compounds with Pol kappa inh-1 | Pol iota primer extension, TAMRA/BHQ fluorescence | 1,500 compounds, 77% hits | AID 720496
Pol kappa inh-2 = Pol kappa (human) inhibition, cherry-pick confirmation; purified Pol-kappa, fluorescent strand-displacement substrate; Potency, µM, most hits filed as inhibitors; 920 compounds, 76% hits; AID 720501; shares compounds with Pol eta inh-1
Pol eta inh-2 = confirmation of human DNA polymerase eta inhibitors; AID 720502; 2,600 compounds, 64% hits; Potency, µM, most hits filed as inhibitors; shares compounds with Pol eta inh-1; Pol eta primer extension, TAMRA/BHQ fluorescence, 10 min
Of the large screens only hits and unclear results are named; the others gave an inactive call (follow-up assays come after a bar, where shown); ! = not confirmed by another sample. Calls come from the whole dose curve; as a rule, active = well fitted curve in the direction sought with a large enough effect; inconclusive = small, poorly fitted or top-dose-only effect, or another doubt; inactive = no such curve, though single readings can be large; an effect the other way counts as inactive or inconclusive.

CN(C)c1ccc(O)c2c1C[C@@H]1C[C@H]3C(N(C)C)C(=O)C(C(N)=O)=C(O)[C@@]3(O)C(=O)C1=C2O (stereo partly specified)	GLS inhibitor inconclusive (no result: POLI inh, Pol beta inh, APE1 inh-1, Pol eta inh-1) | APE1 dye cs inactive | Endo IV inh inactive | APE1 inh-2 inactive | APE1 FP inh inconclusive
COc1ccc(N(C(C)C(=O)NCc2ccco2)S(C)(=O)=O)cc1 (stereo unspecified)	POLI inh inconclusive
O=C(CSc1nnc(SCc2ccc(Cl)cc2)s1)N/N=C/c1c[nH]c2ccccc12	POLI inh 10µM, Pol kappa inh-1 inconclusive, Pol beta inh 8.9µM, Pol eta inh-1 3.2µM | APE1 inh-2 inactive | Pol iota confirm 8.4 | Pol eta inh-2 19
O=C(Nc1ccc(Cl)c(Cl)c1)Nc1nnc(-c2ccncc2)s1	POLI inh inconclusive, Pol kappa inh-1 inconclusive, Pol beta inh inconclusive, Pol eta inh-1 inconclusive | Pol iota confirm inconclusive
CC(C(=O)O)N1C(=O)/C(=C/C=C/c2ccco2)SC1=S (stereo unspecified)	POLI inh 0.794µM, Pol kappa inh-1 1.26µM, GLS inhibitor 3.98µM, Pol beta inh 1.26µM, APE1 inh-1 2.82µM, Pol eta inh-1 0.794µM | APE1 dye cs inactive | Endo IV inh inactive | APE1 inh-2 0.891µM | APE1 FP inh 12.6µM | TbPGK inh 2.91µM | Pol iota confirm 1.89 | Pol eta inh-2 1.35
CC(=O)NC1=NC(=O)/C(=C/c2cc(C)n(-c3cccc(C(=O)O)c3)c2C)S1	POLI inh 14µM, Pol kappa inh-1 40µM, Pol beta inh 6.3µM, APE1 inh-1 3.5µM, Pol eta inh-1 4µM | APE1 dye cs inactive | Endo IV inh inactive | APE1 inh-2 4.5µM | APE1 FP inh inconclusive | TbPGK inh 6.5µM | Pol iota confirm 9.5 | Pol kappa inh-2 8.4 | Pol eta inh-2 11
C/C(CC(=O)NC1CCCCC1)=N\NC(=O)c1ccccn1	none
CCOC(=O)c1cc2c(=O)n3ccccc3nc2n(Cc2ccco2)c1=NC(=O)c1ccccc1OC	POLI inh inconclusive, Pol kappa inh-1 inconclusive, Pol beta inh inconclusive, APE1 inh-1 inconclusive | APE1 inh-2 inactive
Cc1cccc(NC(=S)NCCc2ccccc2)c1C	none
Nc1ncnc2oc(-c3ccco3)c(-c3ccco3)c12	POLI inh inconclusive, Pol kappa inh-1 25µM, GLS inhibitor inconclusive, Pol beta inh 6.3µM, APE1 inh-1 7.9µM, Pol eta inh-1 40µM | APE1 dye cs inactive | Endo IV inh inactive | APE1 inh-2 40µM | APE1 FP inh inactive | Pol iota confirm 42 | Pol eta inh-2 85
Cn1c(SCC(=O)N/N=C/C=C/c2ccco2)nc2ccccc21	POLI inh 35µM, Pol kappa inh-1 79µM, Pol beta inh 22µM, APE1 inh-1 10µM, Pol eta inh-1 14µM | APE1 dye cs inconclusive | Endo IV inh inactive | APE1 inh-2 inconclusive | APE1 FP inh inactive | Pol iota confirm 67 | Pol eta inh-2 76
O=C1CCCC(O)=C1N=Nc1ccc(C(=O)O)cc1	POLI inh 6.31µM, Pol kappa inh-1 20µM, GLS inhibitor 11.2µM, Pol beta inh 2.82µM, APE1 inh-1 8.91µM, Pol eta inh-1 3.16µM | APE1 dye cs inconclusive | Endo IV inh inactive | APE1 inh-2 10µM | APE1 FP inh inactive | TbPGK inh 9.19µM | Pol iota confirm 5.97 | Pol eta inh-2 4.78
CC1=CCC(C(=O)O)C(C(=O)Nc2ccc(-c3nc4ccc(C)cc4s3)cc2)C1 (stereo unspecified)	POLI inh inconclusive, Pol kappa inh-1 inconclusive, Pol beta inh 16µM, APE1 inh-1 inconclusive, Pol eta inh-1 45µM | APE1 inh-2 inactive | Pol eta inh-2 inconclusive
O=C1/C(=C/C=C/c2ccco2)SC(=S)N1NS(=O)(=O)c1ccccc1	POLI inh 1.78µM, Pol kappa inh-1 4.47µM, GLS inhibitor 15.8µM, Pol beta inh inconclusive, APE1 inh-1 2.51µM, Pol eta inh-1 1.12µM | APE1 dye cs inactive | Endo IV inh inactive | APE1 inh-2 3.55µM | APE1 FP inh inconclusive | TbPGK inh 4.11µM | Pol iota confirm 2.67 | Pol eta inh-2 1.69
O=C(Nc1ccc(S(=O)(=O)Nc2nccs2)cc1)/C(=C/c1ccccc1Cl)NC(=O)c1ccccc1	Pol eta inh-1 inconclusive | Pol eta inh-2 inconclusive
O=C(COC(=O)CCNS(=O)(=O)c1cccc(C(F)(F)F)c1)NC(=O)NC1CCCCC1	APE1 inh-1 inconclusive | APE1 dye cs inactive | Endo IV inh inactive | APE1 inh-2 inconclusive | APE1 FP inh inactive
CC(C)CN(C(=O)c1cc(Cl)nc2ccccc12)c1c(N)n(Cc2ccccc2)c(=O)[nH]c1=O	none (no result: Pol beta inh)
Brc1ccc([C@H]2CN3CCSC3=N2)cc1	POLI inh inconclusive | Endo IV inh inactive | APE1 inh-2 inactive
O=c1c2cc(O)c(O)cc2oc2cc(O)c(C3OC(CO)C(O)C(O)C3O)c(O)c12 (stereo unspecified)	POLI inh inconclusive, Pol kappa inh-1 4µM, GLS inhibitor inconclusive, APE1 inh-1 2.4µM, Pol eta inh-1 8.9µM (no result: Pol beta inh) | APE1 dye cs inactive | Endo IV inh inactive | APE1 inh-2 7.1µM | APE1 FP inh inactive | Pol iota confirm 15 | Pol kappa inh-2 7.5 | Pol eta inh-2 19
COc1cccc(-c2ccc3c(c2)O[C@@H](CN(C)C(=O)C2CCOCC2)[C@H](C)CN([C@H](C)CO)S3(=O)=O)c1	none (no result: POLI inh, Pol kappa inh-1, Pol beta inh, APE1 inh-1)
CN(C)c1ccc(/C=N/NC(=O)c2ccccn2)cc1	Pol beta inh inconclusive | TbPGK inh inconclusive
CC1CCCc2sc3nc(SCC(=O)c4ccc(Br)cc4)nc(N)c3c21 (stereo unspecified)	none (no result: APE1 inh-1)
COc1cc(N)c(Cl)cc1C(=O)OCCN1CCCCC1	APE1 inh-1 inconclusive (no result: GLS inhibitor) | APE1 dye cs inactive | Endo IV inh inactive | APE1 inh-2 inactive | APE1 FP inh inactive
